Screening data deposited in PubChem BioAssay by several laboratories.
Jurkat NFkB inh – inhibitors of induced NF-kB luciferase reporter, primary screen, TCR NF-kB activation inhibitor project, cell-based, luminescence, uHTS; Jurkat, PMA/ionomycin-induced NF-kB luciferase reporter; inhibition, % at 4 µM; 0.53% of 330,000 active; in the data active = inhibition above about 50%
697 NFkB inh – inhibitors of PMA/ionomycin-induced NF-kB reporter, 697 cells, primary screen, B-cell NF-kB inhibitor project, cell-based, luminescence, uHTS | inhibition, % at 4 µM | 697 B-cell NF-kB luciferase reporter, 16 h | AID 435022, 2010 | 0.33% of 330,000 active; in the data active = inhibition above about 35%
Gli-Sufu antag – Gli-Sufu pathway antagonists, primary screen, luciferase luminescence, Sufu-KO-LIGHT cells, uHTS; Sufu-KO-LIGHT fibroblasts, Gli luciferase reporter luminescence; inhibition, % at 5 µM; 0.74% of 340,000 active; AID 588413, 2011;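 active = inhibition above about 55%, limit read from the data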
Shn3 inh set2 – reduction of Shn3 3'UTR firefly luciferase signal, primary screen, Schnurri-3 inhibitor project, cell-based, Clone20 osteoblasts, set 2 | Clone20 osteoblast Shn3 3'UTR firefly luciferase, 24 h | inhibition, % at 12.5 µM | 0.52% of 360,000 active;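 active = mean inhibition of at least 75% with every replicate also reaching 75%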
Mdm2-MdmX inh – inhibitors of human Mdm2-MdmX association, primary screen, cell-based, luminescence, split luciferase, SaOS-2, uHTS | AID 485346, 2010 | 3% of 330,000 active | Protein Mdm4 (Homo sapiens) + E3 ubiquitin-protein ligase Mdm2 (Homo sapiens), … | SaOS-2 split-luciferase Mdm2/MdmX complementation | inhibition, % at 8 µM;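 active = inhibition of at least 50% at 8 µM in the primary screen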
Target sequence (O15151 whole entry, looked up): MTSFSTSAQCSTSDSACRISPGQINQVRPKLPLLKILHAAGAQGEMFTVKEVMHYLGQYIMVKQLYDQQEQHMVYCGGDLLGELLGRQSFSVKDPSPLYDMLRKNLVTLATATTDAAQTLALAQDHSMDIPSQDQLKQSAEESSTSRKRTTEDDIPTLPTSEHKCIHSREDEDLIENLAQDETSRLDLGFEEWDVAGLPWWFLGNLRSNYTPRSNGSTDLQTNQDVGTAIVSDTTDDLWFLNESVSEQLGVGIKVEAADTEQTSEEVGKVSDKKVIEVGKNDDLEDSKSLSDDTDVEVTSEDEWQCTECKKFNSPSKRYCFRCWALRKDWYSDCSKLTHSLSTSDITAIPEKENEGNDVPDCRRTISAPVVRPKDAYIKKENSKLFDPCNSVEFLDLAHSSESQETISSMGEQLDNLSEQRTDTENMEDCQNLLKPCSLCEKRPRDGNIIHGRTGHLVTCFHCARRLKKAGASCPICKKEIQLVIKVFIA
Target sequence (Q00987 whole entry, looked up): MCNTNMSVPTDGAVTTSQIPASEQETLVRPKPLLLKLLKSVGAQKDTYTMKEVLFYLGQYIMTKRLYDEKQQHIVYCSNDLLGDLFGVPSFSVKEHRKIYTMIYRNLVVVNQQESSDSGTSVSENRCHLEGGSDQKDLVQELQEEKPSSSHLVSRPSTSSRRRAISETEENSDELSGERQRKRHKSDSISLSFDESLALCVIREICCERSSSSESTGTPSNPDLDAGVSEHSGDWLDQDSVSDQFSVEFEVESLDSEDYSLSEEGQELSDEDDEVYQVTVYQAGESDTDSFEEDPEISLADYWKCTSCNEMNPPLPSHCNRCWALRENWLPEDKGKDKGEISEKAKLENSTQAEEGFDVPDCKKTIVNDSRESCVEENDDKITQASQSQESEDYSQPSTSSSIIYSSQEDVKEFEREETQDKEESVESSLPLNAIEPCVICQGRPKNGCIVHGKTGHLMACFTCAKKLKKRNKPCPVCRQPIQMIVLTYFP
Gli-Sufu confirm – Gli-SUFU pathway antagonists, confirmation, single concentration, luciferase luminescence, Sufu-KO-LIGHT cells; shares compounds with Gli-Sufu antag; Gli luciferase reporter; inhibition, % at 5 µM; 40% of 2,500 active; AID 602428, 2012;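 active = mean inhibition at 5 µM reaching about 45%, limit read from the data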
Gli cytotox – cytotoxicity in Sufu-KO-LIGHT cells, confirmation, cytotoxicity control for Gli-SUFU antagonist project, cell-based, ATP luminescence, single concentration | 32% of 2,500 active | shares compounds with Gli-Sufu antag | AID 651994, 2013 | cytotoxicity, % at 5 µM;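 active = mean cytotoxicity at 5 µM above about 25%, limit read from the data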;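 note: cells exposed to compound overnight for roughly 16 to 18 hours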
Wnt3a cs – Wnt3a reporter signal inhibition, confirmation, counter-screen for Gli-SUFU antagonist project, Wnt-LIGHT cells, luminescence, single concentration; Wnt3a-driven luciferase reporter; 20% of 2,500 active; inhibition, % at 6.25 µM; shares compounds with Gli-Sufu antag;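 active = mean inhibition above about 25%, limit read from the data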
A number is an active result; – = inactive; · = no result given. Sampled rows, rich in hits. Any-hit rate of the full collection: about 3.8%.

SMILES	Jurkat NFkB inh	697 NFkB inh	Gli-Sufu antag	Shn3 inh set2	Mdm2-MdmX inh	Gli-Sufu confirm	Gli cytotox	Wnt3a cs
Cc1ccc(C2=NN(C(=O)CSc3nc4ncc(Cl)cc4[nH]3)C(c3ccco3)C2)cc1 (stereo not given)	–	–	–	–	–	·	·	·
CCOC(=O)c1cnc(SCc2ccc(C(C)(C)C)cc2)nc1N	–	–	–	–	–	·	·	·
Cc1ccccc1NC(=O)CSc1nc2cc3c(cc2cc1C)CCC3	–	–	–	–	–	–	28.7	–
COc1ccc(Cl)cc1C(=O)NNC(=O)CSc1nnc2ccccn12	–	–	–	–	–	–	–	–
Cc1ccc(C(=O)N2CCN3C(=O)c4ccccc4C23c2ccc(Cl)cc2)cc1 (stereo not given)	–	–	56	–	–	61	–	–
CC[N+](C)(CC)CCC(c1ccccc1)C1CCCCC1 (stereo not given)	–	–	56.0	–	–	49.8	–	–
Cc1ccsc1C1C(C#N)=C(N)Oc2n[nH]c(C)c21 (stereo not given)	–	–	64.9	–	–	–	–	–
Cc1ccc([N+](=O)[O-])cc1N=Nc1c(-c2ccc([N+](=O)[O-])cc2)[nH]n(C(N)=S)c1=O	·	·	58	–	·	60	–	47
O=C(CCN1C(=O)/C(=C/c2ccc(Cl)cc2)SC1=S)Nc1cccc(C(=O)O)c1	–	–	–	–	–	·	·	·
COc1ccc(CNC(=O)[C@@H](NC(=O)C2CCN(C(=O)[C@@H](N)CC(C)C)CC2)C(C)C)cc1	–	–	–	–	–	·	·	·
Cc1c(C)c2ccc(OCC(=O)NCCCN3CCCC3=O)cc2oc1=O	–	–	–	–	–	·	·	·
COc1cc(/C=N/NC(=O)C2CCN(CC(O)COCc3ccccc3)CC2)ccc1O (stereo not given)	–	–	–	–	–	·	·	·
Cc1c(F)cccc1NS(=O)(=O)c1ccc2c(c1)n(C)c(=O)c(=O)n2C	–	–	–	–	–	–	–	–
O=S(=O)(c1ccc(Cl)cc1)N1CCCc2ccccc21	–	–	–	–	–	·	·	·
COc1cccc(CN(C)CC2CCCN(CCc3ccccc3C)C2)c1 (stereo not given)	–	–	60.6	–	–	–	–	–
CCC1=Nc2cc(C(=O)NCc3ccco3)ccc2Sc2ccc(C)cc21	·	·	57.4	–	·	62.2	59.0	–
COc1ccc(C2(c3ccc(OC(C)=O)cc3OC(C)=O)CC(c3ccccc3)NC(=S)N2)cc1 (stereo not given)	–	–	62	–	–	–	–	–
C[N+]1(CC(=O)OC2CCCCCCCCCCC2)CCCC1	–	–	65	–	–	56	29	–
FC(F)Oc1ccc(-n2cc(-c3ccccc3)[n+]3c2CCCCC3)cc1	–	–	65.7	–	–	58.4	–	–
COc1ccccc1CC(=O)N1CCN(c2cccc(Cl)c2)CC1	–	–	–	–	–	·	·	·
O=C(O)C1C2C=CC(C2)C1C(=O)Nc1ccc2c(c1)OCCO2 (stereo not given)	–	–	59.9	–	–	–	–	54.4
CC1CCN(S(=O)(=O)c2ccc(NC(=O)Cc3ccccc3)cc2)CC1	–	–	56.2	–	–	–	–	–
Cc1cc(C)c(C(=O)/C=C/c2ccc3c(c2)OCO3)c(=O)[nH]1	–	–	–	–	–	·	·	·
COc1ccc(CNC(=O)C(=O)NCCC2CCCCN2S(=O)(=O)c2ccccc2)cc1 (stereo not given)	–	–	–	–	–	·	·	·
N#Cc1c(-c2ccccc2)cc2nc3ccccc3n2c1N	–	–	–	–	–	·	·	·
SMILES	Jurkat NFkB inh	697 NFkB inh	Gli-Sufu antag	Shn3 inh set2	Mdm2-MdmX inh	Gli-Sufu confirm	Gli cytotox	Wnt3a cs
CC(=O)N1CCN(C(=O)c2c(-c3ccccc3)noc2C)CC1	–	–	58.9	–	–	–	–	–
O=[N+]([O-])c1ccc(N/N=C/c2sc(N3CCOCC3)nc2-c2ccccc2)c(S(=O)(=O)Nc2ccc(Cl)cc2)c1	·	·	90	91	·	90	–	72
O=C(CSc1ccccn1)Nc1ccc(NC(=O)CSc2ccccn2)cc1	–	–	–	–	–	·	·	·
CCc1ccc(CN(C)C(=O)c2cc(COc3cccc4cnccc34)on2)cc1	–	–	65	86	–	62	25	–
CN(CC(=O)Nc1ccc(F)cc1)C(=O)CCc1nc2sc3c(c2c(=O)[nH]1)CCCC3	–	–	–	–	–	·	·	·
CCOCCn1c(=O)c2c(nc3n2CC(C)CN3Cc2ccccc2)n(C)c1=O (stereo not given)	–	–	–	–	–	·	·	·
Cc1ccc(-c2cn(-c3ccc(OC(F)F)cc3)c3[n+]2CCCCC3)cc1	–	–	82.7	87.7	–	85.8	41.1	–
CCc1nc(C)cn1S(=O)(=O)c1cc(C)c(OC)c(C)c1C	–	–	59.9	–	–	52.3	29.8	54.7
CCOC(=O)N1CCN(C(=O)c2ccc(CSc3ccc(Cl)cc3)cc2)CC1	–	–	58.0	–	–	47.8	–	–
CCCCCCN1CCN(C2CN(Cc3ccc([N+](=O)[O-])cc3)S(=O)(=O)C2)CC1 (stereo not given)	·	·	·	–	·	·	·	·
CC1=C(C(=O)N2CCOCC2)CC(CC(=O)NC2CC2)C(=O)N1Cc1ccccc1 (stereo not given)	·	·	·	–	·	·	·	·
O=C(CCC(=O)c1cccs1)NNC(=O)c1ccc(Cl)cc1	–	–	–	–	–	·	·	·
Cc1ccc(NC(=O)c2ccccc2O)cc1	–	–	–	–	–	·	·	·
O=C(OCC(=O)N1CCc2ccccc21)c1cncc(Br)c1	–	–	–	–	–	·	·	·
COc1ccc2cc3cc(C(=O)NCCN4CCc5ccccc5C4)sc3nc2c1	–	–	–	–	–	·	·	·
Cc1ccc(S(=O)(=O)N(C)c2ccc(OC(=O)c3cccs3)cc2)cc1C	–	–	–	–	–	·	·	·
S=C(Nc1ccccc1)Nc1ccc(OCc2ccc(Cl)cc2Cl)cc1	–	–	57.8	84.9	–	68.0	28.6	102.9
CCCC1=Nc2cc(C(=O)N3CCCC3)ccc2Sc2ccc(C)cc21	–	–	–	–	–	–	–	–
CCC(=O)NC(=S)Nc1ccc(-c2nc3ccc(C)cc3s2)cc1	–	–	–	–	–	·	·	·
O=C(NCCOC(=O)c1ccc(C(=O)OCCNC(=O)c2ccccc2)o1)c1ccccc1	–	–	–	–	–	–	–	–
COc1cc(C(O)c2nc(-c3ccc(F)cc3OC)cs2)ccc1F (stereo not given)	·	·	·	–	·	·	·	·
